In PubChem BioAssay:

tested on: Lefty1; experiment: Lefty1 binders on small-molecule microarrays, primary screen, biochemical, small-molecule microarray, 635/667 nm fluorescence (AID 1139); conditions: small-molecule microarray binding, fluorescence 635/667; higher = more signal

How did the composite z-score turn out when `C=CCC(OC(C)=O)[C@@H]1[C@@H](N(Cc2cccc3ccccc23)C(=O)c2ccc(C)cc2)c2cc(OCCCO)ccc2N1C(=O)Cc1ccc2ccccc2c1` (stereo not given in full) was run?
The composite z-score was -0.136.

Which composite z-score does the source give for `COC(=O)C1(CC(C)C)C=C2C(=C(C)C(=O)C2C)CN1` (stereo not given) here?
Its composite z-score is -0.368.

With `COC(=O)[C@@]1(Cc2ccc(F)cc2)[C@H]2c3cc(C(=O)N4CCCC4)n(C[C@H](O)CO)c3C[C@H]2CN1C(=O)c1ccccc1` as the compound, how does the composite z-score read?
Its composite z-score is -0.472.

Which composite z-score does the source give for `COC(=O)C(CC#Cc1ccc2c(c1)[C@]1(C(=O)N2)[C@H](C(=O)NC[C@H](O)c2ccccc2)[C@H]2C(=O)O[C@H](c3ccccc3)[C@H](c3ccccc3)N2[C@@H]1c1ccc(O)cc1)C(=O)OC` here?
The composite z-score was 0.192.

How did the composite z-score turn out when `CC(C)c1ccc(NN2C(C(O)C3CCCCC3)C=CC3C(=O)N(c4ccccc4)C(=O)C32)cc1` (stereo not given) was run?
The composite z-score was 1.29.

`CN(C)C(=O)[C@]1(CCS(=O)(=O)c2ccccc2)N=C(c2ccc(OCCCO)cc2)O[C@@H]1c1ccccc1CN=[N+]=[N-]` was tested. Which composite z-score did it give?
The composite z-score was -0.421.

`COc1ccc(C(=O)Nc2cccc(CN3C(=O)[C@]4(O[C@H](CC(=O)N(CCO)Cc5ccccc5)[C@@H]([Si](C)(C)c5ccc(OC)cc5)[C@@H]4C)c4ccccc43)c2)cc1` was tested. Which composite z-score did it give?
Its composite z-score is 0.565.

With `C=CCNC(=O)[C@@H]1[C@H]2C(=O)O[C@H](c3ccccc3)[C@H](c3ccccc3)N2[C@H](c2ccc(O)cc2)[C@@]12C(=O)N(C(=O)OCCOC)c1ccc(C#CCC(C(=O)OC)C(=O)OC)cc12` as the compound, how does the composite z-score read?
The composite z-score was 0.719.

`C=CCNC(=O)[C@H]1[C@@H]2C(=O)O[C@@H](c3ccccc3)[C@@H](c3ccccc3)N2[C@@H](c2ccc(OCCO)cc2)[C@]12C(=O)N(C(=O)OCCOC)c1ccc(C#CCNC(N)=O)cc12` was tested. Which composite z-score did it give?
Its composite z-score is 0.707.

For `COC(=O)[C@@]1(Cc2ccc(OC)cc2)[C@@H]2[C@@H](CC(=O)[C@H]2CC(=O)C(=O)N(C)C)CN1C(=O)c1ccccc1`, which composite z-score is on record?
Its composite z-score is -0.477.

How did the composite z-score turn out when `CC(C)N1C(=O)[C@@]2(Cc3ccccc31)c1ccccc1C(=O)N(Cc1ccccc1C(F)(F)F)[C@H]2c1ccc(CO)cc1` was run?
The composite z-score was 0.76.

How did the composite z-score turn out when `COc1ccc(C#Cc2ccc3c(c2)[C@]2(C(=O)N3)[C@H](c3ccccc3OCCO)N3[C@H](c4ccccc4)[C@H](c4ccccc4)OC(=O)[C@H]3[C@@H]2C(=O)NC[C@H](O)c2ccccc2)cc1` was run?
The composite z-score was 1.06.

How did the composite z-score turn out when `O=C1O[C@H](c2ccccc2)[C@H](c2ccccc2)N2[C@H]1[C@@H](C(=O)O)[C@]1(C(=O)Nc3ccccc31)[C@H]2c1ccc(OCCO)cc1` was run?
Its composite z-score is -0.193.

Which composite z-score does the source give for `Cc1ccc(S[C@]2(C(=O)NCCN3CCOCC3)CC(=O)N(C(C)C)[C@@H]2c2ccc(CO)cc2I)cc1` here?
The composite z-score was -0.816.

Which composite z-score does the source give for `COc1ccc([Si](C)(C)[C@H]2[C@H](CC(=O)N(CCO)Cc3ccccc3)O[C@@]3(C(=O)N(c4ccccc4)c4ccccc43)[C@@H]2C)cc1` here?
Its composite z-score is 0.83.

`CN1C(=O)C2C=CC(C(O)c3ccc(I)cc3)N(N(c3ccccc3)c3ccccc3)C2C1=O` (stereo not given) was tested. Which composite z-score did it give?
The composite z-score was -0.432.

`C=CCC(OC(C)=O)[C@@H]1[C@@H](N(Cc2ccc(-c3ccccc3)cc2)C(=O)Cc2ccc(OC)cc2)c2cc(OCCCO)ccc2N1C(=O)Cc1ccc(OC)cc1` (stereo not given in full) was tested. Which composite z-score did it give?
The composite z-score was 0.161.

For `Cc1ccc(S[C@]2(C(=O)NC(C)C)CC(=O)N(Cc3ccccc3)[C@@H]2c2ccc(CO)cc2)cc1`, which composite z-score is on record?
The composite z-score was -1.06.

`C=CCNC(=O)[C@H]1[C@@H]2C(=O)O[C@@H](c3ccccc3)[C@@H](c3ccccc3)N2[C@@H](c2ccc(OCCO)cc2)[C@]12C(=O)N(C(=O)OCCOC)c1ccc(C#CCC(C(=O)OC)C(=O)OC)cc12` was tested. Which composite z-score did it give?
The composite z-score was 1.27.

How did the composite z-score turn out when `CCCCCN1CC=CC23O[C@@H]4/C=C\CCCOC(=O)C4[C@H]2C(=O)N(CCO)[C@@H]3C1=O` (stereo not given in full) was run?
Its composite z-score is 0.126.

`CN1C2C=C(c3ccc(CO)cc3)C(C3C(=O)N(C(N)=O)C(=O)C32)C1C1CC1` (stereo not given) was tested. Which composite z-score did it give?
The composite z-score was -0.72.

Which composite z-score does the source give for `Cc1ccc(S(=O)(=O)N2[C@@H](c3ccccc3)C(C(=O)O)=C[C@H]2C(C)(C)C)cc1` here?
Its composite z-score is 0.576.

Which composite z-score does the source give for `C=C(C(=O)CC[C@@H](OC(=O)c1ccccc1-c1ccccc1C(=O)O)c1ccc(CO)o1)C(C)C` here?
Its composite z-score is 1.51.

How did the composite z-score turn out when `COC(=O)[C@@]1(Cc2ccc(F)cc2)[C@@H]2C(=CC(=O)[C@H]2CC(=O)C(=O)N2CCCC2)CN1C(=O)c1ccccc1` was run?
The composite z-score was 0.903.

For `COC(=O)C(CC#Cc1ccc2c(c1)[C@]1(C(=O)N2)[C@H](C(=O)N2CCCCCCC2)[C@H]2C(=O)O[C@H](c3ccccc3)[C@H](c3ccccc3)N2[C@@H]1c1ccc(OCCO)cc1)C(=O)OC`, which composite z-score is on record?
The composite z-score was 1.79.

For `C=CC[C@H](OC(=O)Nc1ccc(SC)cc1)c1ccc(O)c(F)c1`, which composite z-score is on record?
Its composite z-score is -0.173.

How did the composite z-score turn out when `Cc1cccc([C@H]2C[C@H]3C(Br)=C[C@@]2(CO)C(=O)[C@]32CO2)c1` was run?
Its composite z-score is 0.433.

Which composite z-score does the source give for `C=C(CCCC)C(=O)CC[C@H](OC(=O)c1ccccc1-c1ccccc1C(=O)O)c1cccc(OCCO)c1` here?
Its composite z-score is 0.191.

tested on: wheat germ agglutinin (Triticum aestivum), Alexa647-labelled; experiment: wheat germ agglutinin binders on compound microarrays, profiling panel, artefact control for SMM control-protein annotation, biochemical, small-molecule microarray, 635/667 nm fluorescence (AID 1140); conditions: WGA-A647 binding, 635 nm fluorescence, higher = more signal;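 note: score merges 667 nm feature emission with signal to noise over triplicate slides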

`CCOC(=O)C1=CC[C@@H](c2ccccc2)N(S(=O)(=O)c2ccc(C)cc2)[C@@H]1C#N` was tested. Which composite z-score did it give?
Its composite z-score is 0.72.

Which composite z-score does the source give for `C=CCN1C(=O)[C@]2(O[C@H](CCO)[C@@H]([Si](C)(C)c3ccc(OC)cc3)[C@@H]2C)c2cc(N3C(=O)c4ccccc4Oc4ccccc43)ccc21` here?
Its composite z-score is 0.51.

With `C=CCOC(=O)[C@H]1[C@@H]2C(=O)O[C@@H](c3ccccc3)[C@@H](c3ccccc3)N2[C@@H](c2ccc(OCCOC(=O)[C@H]3C[C@H]4C(=O)NCC(=O)N4[C@H]3c3ccc(O)cc3)cc2)[C@]12C(=O)Nc1ccccc12` as the compound, how does the composite z-score read?
The composite z-score was 0.543.

With `C=CCOC(=O)[C@H]1[C@@H]2C(=O)O[C@@H](c3ccccc3)[C@@H](c3ccccc3)N2[C@@H](c2ccc(OCCOC(=O)[C@@H]3C[C@@H]4C(=O)N[C@@H](Cc5ccccc5)C(=O)N4[C@@H]3c3ccc(O)cc3)cc2)[C@]12C(=O)Nc1ccc(I)cc12` as the compound, how does the composite z-score read?
The composite z-score was 0.0495.

`CC(C)[Si](C#Cc1ccccc1)(O[C@H](c1ccccc1)c1cn(Cc2ccccc2)nn1)C(C)C` was tested. Which composite z-score did it give?
The composite z-score was 0.139.

For `O=C(NCCN1CCOCC1)[C@@H]1c2ccccc2C(=O)N(CC23CC4CC(CC(C4)C2)C3)[C@H]1c1ccc(CO)cc1`, which composite z-score is on record?
The composite z-score was 1.17.

For `O=C1O[C@@H](c2ccccc2)[C@@H](c2ccccc2)N2[C@@H](c3ccccc3OCCO)[C@]3(C(=O)Nc4ccc(C#CC5(O)CCCCCC5)cc43)[C@@H](C(=O)N3CCCCCCC3)[C@H]12`, which composite z-score is on record?
The composite z-score was 1.67.

`CCOC(=O)C[C@H]1[C@H](OC(=O)c2ccc(-c3ccccc3)cc2)[C@@H](NC(=O)C2CCCCC2)c2cc(OCCCO)ccc2N1C(=O)Cc1ccc(OC)cc1` was tested. Which composite z-score did it give?
Its composite z-score is 0.229.

With `C=CCC(OC(C)=O)[C@@H]1[C@@H](N(Cc2cccc3ccccc23)C(=O)c2ccc(C)cc2)c2cc(OCCCO)ccc2N1C(=O)Cc1ccc2ccccc2c1` (stereo not given in full) as the compound, how does the composite z-score read?
Its composite z-score is -0.0836.

`COC(=O)C1(CC(C)C)C=C2C(=C(C)C(=O)C2C)CN1` (stereo not given) was tested. Which composite z-score did it give?
The composite z-score was 0.67.

With `COC(=O)[C@@]1(Cc2ccc(F)cc2)[C@H]2c3cc(C(=O)N4CCCC4)n(C[C@H](O)CO)c3C[C@H]2CN1C(=O)c1ccccc1` as the compound, how does the composite z-score read?
Its composite z-score is 0.883.

For `COC(=O)C(CC#Cc1ccc2c(c1)[C@]1(C(=O)N2)[C@H](C(=O)NC[C@H](O)c2ccccc2)[C@H]2C(=O)O[C@H](c3ccccc3)[C@H](c3ccccc3)N2[C@@H]1c1ccc(O)cc1)C(=O)OC`, which composite z-score is on record?
The composite z-score was 0.0123.

For `CC(C)c1ccc(NN2C(C(O)C3CCCCC3)C=CC3C(=O)N(c4ccccc4)C(=O)C32)cc1` (stereo not given), which composite z-score is on record?
The composite z-score was 1.27.

For `CN(C)C(=O)[C@]1(CCS(=O)(=O)c2ccccc2)N=C(c2ccc(OCCCO)cc2)O[C@@H]1c1ccccc1CN=[N+]=[N-]`, which composite z-score is on record?
The composite z-score was 0.774.

Which composite z-score does the source give for `COc1ccc(C(=O)Nc2cccc(CN3C(=O)[C@]4(O[C@H](CC(=O)N(CCO)Cc5ccccc5)[C@@H]([Si](C)(C)c5ccc(OC)cc5)[C@@H]4C)c4ccccc43)c2)cc1` here?
The composite z-score was 0.596.

For `C=CCNC(=O)[C@@H]1[C@H]2C(=O)O[C@H](c3ccccc3)[C@H](c3ccccc3)N2[C@H](c2ccc(O)cc2)[C@@]12C(=O)N(C(=O)OCCOC)c1ccc(C#CCC(C(=O)OC)C(=O)OC)cc12`, which composite z-score is on record?
Its composite z-score is 0.94.

With `C=CCNC(=O)[C@H]1[C@@H]2C(=O)O[C@@H](c3ccccc3)[C@@H](c3ccccc3)N2[C@@H](c2ccc(OCCO)cc2)[C@]12C(=O)N(C(=O)OCCOC)c1ccc(C#CCNC(N)=O)cc12` as the compound, how does the composite z-score read?
Its composite z-score is 0.929.

For `COC(=O)[C@@]1(Cc2ccc(OC)cc2)[C@@H]2[C@@H](CC(=O)[C@H]2CC(=O)C(=O)N(C)C)CN1C(=O)c1ccccc1`, which composite z-score is on record?
Its composite z-score is 1.34.

How did the composite z-score turn out when `CC(C)N1C(=O)[C@@]2(Cc3ccccc31)c1ccccc1C(=O)N(Cc1ccccc1C(F)(F)F)[C@H]2c1ccc(CO)cc1` was run?
The composite z-score was -0.203.

With `COc1ccc(C#Cc2ccc3c(c2)[C@]2(C(=O)N3)[C@H](c3ccccc3OCCO)N3[C@H](c4ccccc4)[C@H](c4ccccc4)OC(=O)[C@H]3[C@@H]2C(=O)NC[C@H](O)c2ccccc2)cc1` as the compound, how does the composite z-score read?
The composite z-score was 0.319.

`O=C1O[C@H](c2ccccc2)[C@H](c2ccccc2)N2[C@H]1[C@@H](C(=O)O)[C@]1(C(=O)Nc3ccccc31)[C@H]2c1ccc(OCCO)cc1` was tested. Which composite z-score did it give?
Its composite z-score is 0.677.

With `Cc1ccc(S[C@]2(C(=O)NCCN3CCOCC3)CC(=O)N(C(C)C)[C@@H]2c2ccc(CO)cc2I)cc1` as the compound, how does the composite z-score read?
The composite z-score was -0.581.

With `COc1ccc([Si](C)(C)[C@H]2[C@H](CC(=O)N(CCO)Cc3ccccc3)O[C@@]3(C(=O)N(c4ccccc4)c4ccccc43)[C@@H]2C)cc1` as the compound, how does the composite z-score read?
The composite z-score was 0.135.

`CN1C(=O)C2C=CC(C(O)c3ccc(I)cc3)N(N(c3ccccc3)c3ccccc3)C2C1=O` (stereo not given) was tested. Which composite z-score did it give?
Its composite z-score is 0.536.

`C=CCC(OC(C)=O)[C@@H]1[C@@H](N(Cc2ccc(-c3ccccc3)cc2)C(=O)Cc2ccc(OC)cc2)c2cc(OCCCO)ccc2N1C(=O)Cc1ccc(OC)cc1` (stereo not given in full) was tested. Which composite z-score did it give?
The composite z-score was 0.365.

With `Cc1ccc(S[C@]2(C(=O)NC(C)C)CC(=O)N(Cc3ccccc3)[C@@H]2c2ccc(CO)cc2)cc1` as the compound, how does the composite z-score read?
The composite z-score was 0.704.

How did the composite z-score turn out when `C=CCNC(=O)[C@H]1[C@@H]2C(=O)O[C@@H](c3ccccc3)[C@@H](c3ccccc3)N2[C@@H](c2ccc(OCCO)cc2)[C@]12C(=O)N(C(=O)OCCOC)c1ccc(C#CCC(C(=O)OC)C(=O)OC)cc12` was run?
Its composite z-score is 1.26.
